This is an account of results in PubChem BioAssay AID2148 (The Scripps Research Institute Molecular Screening Center, 2009).

The whole screen tested about 2,400 compounds, of which about 1,500 (62%) were called active. No stated cut-off is given here; in the data, active means inhibition above about 22%; inactive means the rest. So high a share suggests a set chosen from earlier hits. A selection follows.

Broadly, the inhibition is the change of the read-out against control, counted positive when it falls.

The test addresses Melanin-concentrating hormone receptor 1 (Homo sapiens) (UniProt Q99705). Nature of the test: antagonism of human MCHR1 receptor – cell-based, fluorescence, counter-screen for GPR7 antagonist project (AID 2148).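 Further: 0% = vehicle with agonist and 100% = vehicle without agonist.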 To be noted: MCHR1-expressing cells, fluorescence antagonist assay; at 4.4 µM; active compounds read high. (In general: The purpose of a counterscreen is to sort out artefacts and off-target activity.)
As for `CCCOc1ccccc1C1CC(=O)Nc2cc3c(cc21)OCO3` (centres undefined), the inhibition is 51.8% (active).
For the compound `O=C(CSc1nnc(-c2ccco2)o1)NCC(=O)c1ccccc1`, the inhibition is 19.5% (inactive).
The same measure for `COc1ccc(C)cc1NC(=O)NCCCCc1ccccc1`: 22.6% (active); for `Cc1cc2c(cc1C)N(Cc1ccccc1)C1=NCCCN12`: 9.03% (inactive).
The same measure for `Oc1cccc(/C=N/Nc2ccc(Cl)nn2)c1O`: 28.3% (active).
The figure for `N=c1n(CCc2ccccc2)c2ccccc2n1Cc1ccccc1F` is 53.5% (active); for `Cc1ccc(CNC(=O)C2CCN(S(=O)(=O)c3ccc4nc5c(c(C(=O)O)c4c3)CC(C)CC5)CC2)cc1` (centres undefined) it is 10.8% (inactive); for `CCN(CC)CCOCCOc1ccc(Cl)c2ccccc12` it is 19.4% (inactive).
For `CCc1ccc(OCC2c3cc(OC)c(OC)cc3CCN2C(C)=O)cc1` (centres undefined), the inhibition was 29.6% (active).
Consider `c1ccc(C2CNCc3c2ccc2ccccc32)cc1` (centres undefined), for which the inhibition is 73.3% (active).
The figure for `COc1ccccc1N1CCN(c2ncnc3sc(C)c(-c4ccccc4)c23)CC1` is 56.4% (active).
The same measure for `O=C(CN1CCN(C(=S)NC2CCCC2)CC1)Nc1ccc(Oc2ccccc2)cc1`: 52.8% (active); for `Cc1cc(OC(C)C(=O)NC2CC(C)(C)NC(C)(C)C2)c2c(C)cc(=O)oc2c1` (centres undefined): -9.17% (inactive).
The same measure for `O=C(Nc1ccc2ccccc2c1)Nc1ccc2snnc2c1`: 61.5% (active); for `Cc1cccc(NC(=O)c2cccc(C(=O)Nc3cccc(C)c3C)n2)c1C`: 25.4% (active).
For `Cc1ccc(NC(=S)N(CCCN2CCC(C)CC2)Cc2ccco2)cc1`, the inhibition was -1.82% (inactive).
`Cc1ccccc1CN1C[C@@H]2C[C@@H](c3cn(C)nc3-c3ccccc3)N3CCC[C@@]23C1=O`: the inhibition is 21.2% (inactive).
The figure for `O=C(Nc1ccccc1F)c1ccc2c(c1)OCO2` is 2.37% (inactive).
With `CC(C)(C)CC(C)(C)NCC(O)COCCOc1ccc(Br)cc1` (centres undefined), the inhibition is 47.4% (active).
The figure for `CS(=O)(=O)N(Cc1ccc(Cl)cc1)c1ccc(C(=O)NCCSCc2ccco2)cc1` is 22.2% (active).
For the compound `Cc1ccc2nc(C)c3c(c2c1)N(c1ccccc1)CC3`, the inhibition is 22.2% (active).
The figure for `CC(C)(C)NCc1cc(Br)ccc1OC1CCCC1` is 11.2% (inactive).
On to `CCOc1ccc(Cn2nnc(C(=O)NCc3ccccc3)c2N)cc1`, for which the inhibition is 51.5% (active).
Consider `COc1ccc([N+](=O)[O-])cc1N(CC(O)CN(CC(C)C)CC(C)C)S(=O)(=O)c1ccc(C)cc1` (centres undefined), for which the inhibition was 66% (active).
